# Compounds without any hit were thinned out: in the full panel of roughly 83,000, 20% have a hit.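 Compound tested at a single concentration for 48 hours in 96-well plates; a percent growth value below 10 was scored as active.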 Values without a mark were called inactive. Active and inactive are the calls of the source.
# Key:
# Assay in all cases: NCI-60 one-dose screen, 48 h (100 = growth as untreated, 0 = no growth, -100 = all killed)
# Conditions in all cases: 10 µM unless noted
# [1] = test system: NCI-H23 lung
# [2] = test system: NCI-H226 lung
# [3] = test system: NCI-H322M lung
# [4] = test system: HOP-62 NSCLC
# [5] = test system: NCI-H460 lung
# [6] = test system: HOP-92 NSCLC
# [7] = test system: NCI-H522 lung
# [8] = test system: A549/ATCC NSCLC
# [9] = test system: 786-0 renal
# [10] = test system: COLO 205 colon
SMILES,growth [1],growth [2],growth [3],growth [4],growth [5],growth [6],growth [7],growth [8],growth [9],growth [10]
CSc1ccccc1C#C/C=C\C#Cc1ccccc1N1CCCC1=O,53.4%,62.5%,91.5%,60.2%,24.7%,40.7%,70.5%,63.2%,71.1%,65.2%
CC1=CNNc2c3ncnc-3ncn21,98%,99.7%,107%,95.4%,108%,94.7%,96.6%,100%,102%,106%
CCCCCCCN(CCCCCCC)C(=N)c1ccc(OC)c2ccccc12,-70.2% (active),-73.1% (active),-89% (active),-85.9% (active),-92% (active),-86.6% (active),-75.2% (active),-83.7% (active),-90.7% (active),-73% (active)
CC1CCN(C(=O)CSc2nc3sc4c(c3c(=O)[nH]2)CCCC4)CC1,113%,100%,104%,103%,120%,88.2%,89.9%,106%,110%,112%
CC(=O)OC[Si](C)(C)c1ccccc1,112%,95.9%,109%,110%,103%,92.1%,103%,95.8%,96.9%,117%
COc1cc(-c2nc(-c3nc4ccccc4[nH]3)cc3c2[nH]c2ccccc23)cc(OC)c1OC,41.3%,72.6%,73.8%,45.1%,30%,9.1% (active),57.2%,22.5%,82.6%,26.9%
CNC(=O)Cc1nc(-c2cccc(NS(=O)(=O)c3c(F)cccc3F)c2F)c(-c2ccnc(Nc3ccccc3)n2)s1,56%,74.3%,60.8%,43.3%,94%,17.3%,54.8%,55.3%,64%,7.06% (active)
Cc1ccc2c(c1)C(=O)C(c1c(-c3[nH]c(=O)c4ccc(C)cc4c3O)c(O)c3ccccc3c1O)=NC2=O,15.5%,-1.84% (active),38.8%,8.69% (active),-39.8% (active),38.7%,7.58% (active),21.8%,12.7%,69.9%
CC/C(=C(\c1ccc(O)cc1)c1ccc(OCCN(C)CCN(C)C(=O)CCC(=O)c2c(C)[nH]c(/C=C3\N=C(c4ccc[nH]4)C=C3OC)c2C)cc1)c1ccccc1,80.1%,77%,70.4%,91.3%,58.2%,58.8%,81.9%,76.4%,87.5%,89.8%
NC(=O)c1c(NC(=O)c2ccc3c(c2)OCO3)sc2c1CCC(=O)C2,-12.6% (active),-5.74% (active),14.8%,14.9%,3.04% (active),-21% (active),-58.9% (active),-9.76% (active),12.2%,-42.2% (active)
C/C(=N\NC(=O)CC#N)c1cc2cc(Cl)ccc2o1,97.2%,94.6%,97.2%,92.8%,94.2%,-13.3% (active),84.4%,111%,105%,99.7%
COc1ccc(/C=C(\C#N)c2ccc([N+](=O)[O-])cc2)c2ccccc12,65.3%,16.1%,51.6%,27.1%,64.6%,50.1%,34%,48.7%,34.5%,81.4%
COC1=CC(c2ccc[nH]2)=N/C1=C\c1[nH]c(C)c(C(=O)CCCCC(=O)Oc2ccc3c(c2)CCC2C3CC[C@]3(C)[C@@H](O)CC[C@@H]23)c1C (stereo not given in full),73.3%,61.5%,62.9%,68.4%,29.6%,30.4%,12.9%,52.6%,66.1%,94.6%
C=C1C(=O)O[C@H]2[C@H](O)[C@@H](C)CCC/C(C)=C/CC[C@@]3(C)O[C@@H]3C[C@@H]12,95.3%,80.9%,81%,96.3%,91.4%,58%,-17.3% (active),80.7%,93.7%,90.7%
CCCCCCCCCCCCCCCCCCOc1cccc(CCOP(=O)(O)OCC[N+](C)(C)C)c1,96.3%,95.3%,105%,72.2%,60.7%,72.9%,72%,84.9%,91.2%,97.4%
CC(C)CCN(CCCNc1c2c(nc3ccccc13)CCCC2)CCC(C)C,84.1%,102%,81.7%,102%,91%,42.4%,103%,94.1%,77.6%,61.7%
COc1cc(NC(=O)CSc2nc3ccc(C)cc3c(=O)n2-c2ccccc2)cc(OC)c1OC,84.1%,82.6%,101%,91.2%,101%,49.5%,68.7%,83.9%,89.4%,111%
Nc1nn2cc(-c3ccc(Cl)s3)nc2c2ccccc12,102%,94.8%,96.7%,76.4%,86.8%,67%,78.5%,83.9%,104%,95.2%
CCOc1ccc(/C=C/C=N/NC(N)=S)cc1,78.7%,119%,91.7%,106%,96%,89.3%,37.3%,86.1%,56%,84.5%
COc1cccc(/C=C/c2c(C(=O)O)cccc2[N+](=O)[O-])c1OC,104%,99.5%,107%,95.5%,104%,89.1%,113%,103%,99.1%,100%
COc1cc(/C=C/C(=O)c2ccc(NC(=O)CN3CCN(c4cc5c(cc4F)c(=O)c(C(=O)O)cn5C4CC4)CC3)cc2)cc(OC)c1OC,-35.6% (active),-9.81% (active),-7.05% (active),4.38% (active),-20% (active),-1.75% (active),-71.5% (active),-19.2% (active),-67.8% (active),-12.8% (active)
C=C1C(=O)O[C@H]2[C@H]1CC/C(COC(=O)NCCc1cccc(OC)c1)=C\CC[C@@]1(C)O[C@@H]21,75.1%,41.3%,91.7%,66.6%,74.5%,44%,-30.8% (active),79.2%,5.24% (active),-35.3% (active)
COc1ccc(S(=O)(=O)Nc2cc(/C=C\c3cc(OC)c(OC)c(OC)c3)cc(OC)c2OC)cc1OC,31.4%,66.6%,55.2%,52.3%,11.4%,43.3%,37.4%,34%,18%,-47.4% (active)
Nc1c(C(=O)c2ccc(F)cc2)sc2nc3c(cc12)CCCC3,77.9%,85.4%,81.3%,91.1%,90.3%,61.3%,-2.9% (active),70.9%,85.3%,84.8%
O=C(O)C(=Cc1c2ccccc2cc2ccccc12)C(=O)O,91.3%,109%,100%,105%,112%,105%,89.7%,92.1%,106%,113%
CCc1cccc(C)c1NC(=O)c1sc2nc3c(cc2c1N)C(=O)CCC3,39.1%,62.1%,51.3%,23.3%,8.12% (active),79.2%,-0.871% (active),22.9%,38.7%,-7.24% (active)

# Reference: PubChem BioAssay (NCI)
